Results taken from PubChem BioAssay AID624330 (Southern Research Specialized Biocontainment Screening …, 2012).
Out of some 340,000 compounds screened, about 2,100 (0.62%) were called active.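 The calls were made as follows: active = first-screen hits whose inhibition reached a set limit at any dose in the follow-up dose series; inconclusive = inhibition above the set first-screen limit but never retested; inactive = the rest.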 Not all results are given here. Potency and affinity values are given separately.

These compounds were tested against Rac GTPase-activating protein 1 (Homo sapiens) (UniProt Q9H0H5) (assay: blockers of MgcRacGAP-driven Rac1 GTP hydrolysis – biochemical, ADP Hunter fluorescence, primary and confirmatory, confirmation (AID 624330;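 also: fluorescence reports GDP produced by GAP-driven GTP hydrolysis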)). Conditions: MgcRacGAP-stimulated Rac1 GTP hydrolysis, at 30 µM, hits give high values, GST-tagged Rac1 F28L mutant substrate.
Chain of Rac GTPase-activating protein 1 (Homo sapiens) (Q9H0H5 whole entry, looked up): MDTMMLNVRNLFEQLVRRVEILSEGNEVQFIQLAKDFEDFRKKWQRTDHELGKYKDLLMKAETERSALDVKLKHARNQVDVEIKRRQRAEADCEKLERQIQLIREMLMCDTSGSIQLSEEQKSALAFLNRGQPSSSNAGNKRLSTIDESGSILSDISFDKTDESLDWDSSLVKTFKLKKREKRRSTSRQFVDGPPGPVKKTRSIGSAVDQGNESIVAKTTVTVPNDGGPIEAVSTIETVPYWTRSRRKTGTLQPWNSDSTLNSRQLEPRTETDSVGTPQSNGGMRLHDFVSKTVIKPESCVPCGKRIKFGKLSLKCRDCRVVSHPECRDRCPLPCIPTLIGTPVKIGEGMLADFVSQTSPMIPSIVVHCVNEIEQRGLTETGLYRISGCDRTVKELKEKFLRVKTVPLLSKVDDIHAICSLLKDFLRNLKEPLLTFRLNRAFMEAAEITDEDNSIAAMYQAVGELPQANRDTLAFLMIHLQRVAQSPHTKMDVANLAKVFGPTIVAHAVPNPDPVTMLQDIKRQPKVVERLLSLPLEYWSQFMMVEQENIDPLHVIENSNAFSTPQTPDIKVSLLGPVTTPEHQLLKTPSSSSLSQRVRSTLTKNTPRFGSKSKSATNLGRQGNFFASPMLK

inhibition, inactive:
Cc1cccc(C(=O)Nc2ccc(C(=O)N/N=C/c3ccco3)cc2)c1 1.6%
CN(Cc1ccc(Cl)cc1Cl)C(=O)C1CSC2(C)CCC(=O)N12 (stereo not given) 7.87%
O=S(=O)(/N=C(/Nc1nccs1)c1ccc(F)cc1)c1ccccc1 -7.34%
COc1cccc(OC)c1OCCCCN1CCCCC1 19.4%
COc1cccc(OC)c1OCCCCCCN1CCN(C)CC1 4.56%
Cc1cccc(C)c1OCCCN1CCOCC1 9.47%
COc1cccc(OC)c1OCCN1CCCC1 -3.59%
O=[N+]([O-])c1ccc(/C=N\N2CCN(Cc3ccccc3Cl)CC2)cc1 10%
CC(=O)N1c2ccc(S(=O)(=O)NCCC(=O)NC3CCC(C)CC3)cc2CC1C (stereo not given) 6.14%
O=C(CSCC(=O)OCC(=O)c1ccc(Br)cc1)Nc1ccc(Br)cc1 2.71%
C=CCn1c(C)cc(C(=O)COC(=O)CCc2cc(OC)c(OC)c(OC)c2)c1C 1.52%
COc1ccccc1NS(=O)(=O)c1ccc(C(=O)NCC(c2ccco2)N2CCCCC2)cc1 (stereo not given) -5.8%
Cc1cc(C)c(OCCN(C)Cc2ccccc2)c(Br)c1 9.5%
Cc1ccc(Cl)c(OCCCCN(C)Cc2ccccc2)c1 26.2%
Cc1cc(C)c(C)c(OCCCCN(C)Cc2ccccc2)c1 26.2%
Cc1ccc(C(C)C)c(OCCCN(C)Cc2ccccc2)c1 13%
COc1ccc(-c2c[n+]3c4n2CCCCC4=C(c2ccccc2)C3)cc1 8.53%
CCOC(=O)C1CCN(C(=O)CN2C(=O)c3cccnc3Oc3ccccc32)CC1 6.53%
COc1ccc(NC(=O)CCNS(=O)(=O)c2ccc3c(c2)CC(C)N3C(=O)C2CC2)cc1 (stereo not given) 8.6%
COc1ccc(-c2cc(C(=O)N(C)Cc3ccc(F)cc3)c3ccccc3n2)cc1OC 9.06%
CCSc1nnc([C@H](Cc2c[nH]c3ccccc23)NC(=O)OC(C)(C)C)o1 5.34%
COc1ccc(NC(=O)CCC(=O)c2cccs2)cc1Cl 1.13%
Cc1ccc(NCCC(=O)c2cccs2)cc1Cl -0.47%
Cc1ccc(OC(=O)C(F)(F)F)c2c1NCCC2 22.1%
O=C1CCNc2c(Cl)cc(Cl)cc21 -0.57%
COCc1[nH][nH]c(=O)c1C=Nc1ccc(Cl)cc1 8.52%
Cc1ccc(N(CC(=O)Nc2ccccc2-c2ccccc2)S(=O)(=O)c2ccccc2)cc1 1.42%
O=C1Nc2ccccc2/C1=N/N=C/c1cccc(O)c1 -0.92%
COc1ccc(O)c(/C=N/N=C2/C(=O)Nc3ccccc32)c1 10.2%
C#CCOCCOCCOCCNc1nc(N2CCN(C(=O)[C@H](Cc3ccc(O)cc3)n3cc([C@@H](N)C(C)CC)nn3)CC2)nc(N2CCN(C(=O)[C@H](Cc3cc4ccccc4[nH]3)n3cc([C@@H](N)C(C)CC)nn3)CC2)n1 (stereo not given in full) 7.82%
O=C(Nc1ccccc1)c1ccc2nc(-c3ccco3)c(-c3ccco3)nc2c1 14.3%
O=C(c1ccccc1)c1ccc2nc(-c3ccco3)c(-c3ccco3)nc2c1 25.8%
CCc1cccc(C)c1NC(=O)c1cccc(N(C)C)c1 23.8%
CCCCCCCCC1=NCCc2c1[nH]c1ccccc21 12.8%
Cc1cc(=O)[nH]c2cc(O)ccc12 5.17%
CCOCCc1nnc(NC(=O)Cc2c(F)cccc2Cl)s1 -4.41%
NC(=O)c1ncn([C@@H]2O[C@H](CNCc3ccccc3OCc3ccc(Cl)cc3Cl)[C@@H](O)[C@H]2O)n1 -6.96%
COc1ccc(C(=O)CCNc2ccc3c(c2)OCCO3)cc1 38.5%
O=C(Cc1ccccc1[N+](=O)[O-])Nc1ccc2c(c1)OCCO2 2.24%
Cc1ccc(S(=O)(=O)NCc2ccco2)cc1C 0.0567%
O=C(NCc1cccs1)c1ccc2c(c1)OCCO2 -0.21%
O=C(O)CCNc1ccc2c(c1)OCCO2 19.4%
Cc1ccc(Nc2nc(N)c([N+](=O)[O-])c(NCc3ccco3)n2)cc1C 2.81%
O=C(NCc1cccs1)Nc1ccc2c(c1)OCO2 -0.17%
CCOc1ccc(Br)cc1CNc1ccc2c(c1)OCCO2 24.3%
CCCn1c(=O)[nH]c(=O)c2c1nc(-c1ccc3c(c1)OCCO3)n2CCN1CCOCC1 10.3%
O=S(=O)(c1ccccc1)N(Cc1ccccn1)Cc1ccccn1 3.72%
C/C=C(\C)C(=O)OC(C)(C)[C@H]1Cc2cc3ccc(=O)oc3cc2O1 7.55%
CCC(c1nnc(SCC(=O)Nc2cc(Cl)ccc2C#N)n1C1CCCCC1)N(C)C (stereo not given) 5.01%
CCc1ccc(-c2cc(C(=O)O)c3ccccc3n2)s1 -3.07%
CCCN(CCC)CCCNC(=O)c1cc2c(=O)[nH]c3ccccc3c2s1 23.4%
O=C(Cc1ccc(Cl)cc1)SCc1ccccc1 4.82%
O=C(NNC(=O)c1cc([N+](=O)[O-])ccc1Cl)c1cccnc1 3.49%
O=c1[nH]c2ccc(S(=O)(=O)Nc3ccc(Br)cc3)cc2[nH]1 0.44%
Cc1ccc(NCC(O)C(O)C(O)CO)cc1C (stereo not given) 9.4%
Cc1ccc(NCCC#N)cc1C -10%
Cc1cccc(NCc2ccccc2O)c1 13.2%
Cc1ccc(NCc2ccccc2O)cc1 19.1%
COc1ccc(C(CCc2ccc(C)o2)NC(=O)Nc2ccc(OC)cc2OC)cc1 (stereo not given) 0.8%
C/C=C(\C)C(=O)NCCN1C2=NC[C@@H](Cc3ccccc3)N2C[C@@H]1Cc1ccc(OC)cc1 5.16%
Cc1ccc(O)c(/C=N/NC(=O)Cc2ccc(Cl)cc2)c1 -8.7%
COC(=O)C1=C(C)N(Cc2ccccc2)C(=O)N[C@H]1CCc1ccccc1 8.96%
COc1cccc(/C=C2\SC(N3CCCC(C)C3)=NC2=O)c1OC (stereo not given) 10.3%
CC1CCN(C2=NC(=O)/C(=C/c3cccc(O)c3)S2)CC1 3.71%
COc1ccc(OC)c(/C=C2\SC(N3CCCC(C)C3)=NC2=O)c1 (stereo not given) 2.99%
CCOC(=O)C1CCN(C2=NC(=O)/C(=C/c3ccc(Cl)cc3)S2)CC1 7.83%
COc1ccccc1/C=C1\SC(N2CCC(C)CC2)=NC1=O 8.78%
CCOC(=O)C1CCCN(C2=NC(=O)/C(=C/c3ccc(OC)cc3)S2)C1 (stereo not given) 8.26%
CCOC(=O)C1CCN(C2=NC(=O)/C(=C/c3ccc(OC)c(OC)c3)S2)CC1 12.3%
CCOC(=O)C1CCCN(C2=NC(=O)/C(=C/c3ccc(OC)c(OC)c3)S2)C1 (stereo not given) 7.19%
CSCCC(=O)N1C(C)CCCC1C(=O)O (stereo not given) 8.45%
COc1ccccc1-n1c(C)cc(/C=C2\C(=N)N3N=C(CC(=O)N4CCOCC4)SC3=NC2=O)c1C 13.5%
CCCN(CC(=O)Nc1ccccc1C)C(=O)Cc1cccs1 9.22%
COC(=O)C1=C(CS(=O)(=O)c2ccc(Cl)cc2)NC(=O)NC1c1ccc(O)c(OC)c1 (stereo not given) 0.39%
CC(C)(C)NC(=S)NNC(=O)c1ccc2ncccc2c1 4.55%
O=C(NN=C1CCC(=NNC(=O)c2ccccn2)CC1)c1ccccn1 10.4%
CCOc1ccc(/C=C2\SC(N3CCCCC3)=NC2=O)cc1 10.3%
CCOC(=O)C1CCCN(C2=NC(=O)/C(=C/c3ccc(N(C)C)cc3)S2)C1 (stereo not given) 3.86%
Cc1ccsc1/C=N/NC(=O)C(O)c1ccccc1 (stereo not given) 8.51%
S=C(NCc1ccco1)Nc1ccccc1 3.49%
CCN(CC)S(=O)(=O)c1cccc(NC(=O)COC(=O)c2n[nH]c(=O)c3ccccc23)c1 4.21%
COc1cccc(CNc2ccc(F)c(Cl)c2)c1OC 6.64%
COc1cc(CNc2ccc(N3CCCC3)cc2)ccc1OCc1ccccc1F 19.3%
COc1cccc(CNc2ccc(S(N)(=O)=O)cc2)c1OC -0.0267%
COc1ccccc1C(=O)Nc1ccc(N2CCCCC2)cc1 16.2%
COc1cccc(CNC2CCCCCCC2)c1OC 20.3%
COc1cccc(OC)c1C(=O)Nc1ccc(N2CCCC2)cc1 19%
COc1ccc(CC(=O)Nc2cc(Cl)ccc2C(=O)O)cc1 11%
O=C(CSc1nc2cc(Cl)ccc2s1)c1ccco1 9.01%
COc1ccc(N2CCN(C(=O)c3ccccc3N(C)S(=O)(=O)c3ccc(C)cc3)CC2)cc1 30.1%
O=C(O)c1cnc(-c2ccccc2)nc1Oc1ccccc1 4.36%
Nc1nc2n(n1)C(=O)CC(c1ccccc1)N2 (stereo not given) -15.9%
CC(=O)Nc1ccc(S(=O)(=O)NC(C)C(=O)OCC(=O)Nc2ccc(F)cc2Cl)cc1 (stereo not given) 4.68%
COc1ccc(NC(=O)[C@H](C)NC(N)=O)cc1S(=O)(=O)Nc1cc(C)ccc1Br 9.93%
Nc1cc(Cl)ccc1N1CCOCC1 2.6%
O=S(=O)(c1ccc(N2CCOCC2)c(Cl)c1)N1CCOCC1 2.67%
Nc1cc(Cl)ccc1N1CCCCC1 1.75%
Nc1cc(Cl)ccc1N1CCCCCC1 -8.8%
CC1CCN(c2ccc(C(F)(F)F)cc2N)CC1 3.8%
CC(=O)Nc1cc(C(F)(F)F)ccc1N1CCOCC1 2.07%
